The values that follow come from PubChem BioAssay (NCI).

Test systems include DU-145 prostate; K-562 leukemia; MALME-3M melanoma; MDA-MB-231 breast; RXF 393 renal; SF-268 CNS; SF-295 CNS; SF-539 CNS; UACC-257 melanoma; M14 melanoma.
Test in all cases: NCI-60 one-dose screen, 48 h (100 = growth as untreated, 0 = no growth, -100 = all killed)
Settings in all cases: 10 µM unless noted

Molecules are shown by their SMILES. Where “and” joins values, the source holds several entries; their conditions need not be identical. Identical values can stand only once. Compounds without any hit were thinned out: in the full panel of roughly 83,000, 20% have a hit.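 Assay: single dose, 48 h. Readout: percent growth (0 = no net growth; negative = cell death). Active: <10.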 Values without a mark were called inactive. Calls of active or inactive are those of the source.

On to `O=C(/C=C/c1cccs1)Nc1ncc(Cc2ccc(Cl)c(Cl)c2)s1`, for which the growth in the test with DU-145 prostate was 59.5%; in the test on K-562 leukemia, 35.2%; in the test on MALME-3M melanoma it was 53.1%; with MDA-MB-231 breast, 82.9%; with RXF 393 renal, 72.8%; in the test on SF-268 CNS, 67.9%. The growth is 30.2% with SF-295 CNS, 65.1% with SF-539 CNS, 90.8% in the test with UACC-257 melanoma and 29% with M14 melanoma.
For `Cn1cc(C2=C(c3cccc4ccccc34)C(=O)NC2=O)c2cc(Br)ccc21`, the growth in the test on DU-145 prostate was 110%; in the test with K-562 leukemia, 87.2%; in the test on MALME-3M melanoma, 143%; in the test with MDA-MB-231 breast, 113%; in the test with RXF 393 renal, 102%; in the test with SF-268 CNS, 102%. Besides, the growth in the test with SF-295 CNS was 102%; in the test on SF-539 CNS it was 121%; in the test with UACC-257 melanoma, 138%; in the test on M14 melanoma, 114%.
Turning to `COc1ccc(C/C(C)=C(/c2ccc(OCCN3CCCC3)cc2)c2ccc(OC(=O)NCc3ccccc3)cc2)cc1`, the growth is 95% in the test on DU-145 prostate; 1.16% (active) with K-562 leukemia; 83.6% in the test with MALME-3M melanoma; 101% with MDA-MB-231 breast; 76.8% in the test with RXF 393 renal; 86.5% in the test with SF-268 CNS. Also, the growth was 95.2% in the test on SF-295 CNS, 82.5% in the test with SF-539 CNS, 107% with UACC-257 melanoma and -20.8% (active) in the test on M14 melanoma.
With `O=C1C=CC(=O)N1c1ccc2ccccc2c1`, the growth in the test on DU-145 prostate is 94.4% and 99.5%; with K-562 leukemia it was 47% and 35.5%; in the test with MALME-3M melanoma, 69.4% and 30.9%; in the test with MDA-MB-231 breast, 111% and 96.5%; with RXF 393 renal, 83.3% and 102%; in the test on SF-268 CNS it was 100% and 105%. The growth is 112% and 99% with SF-295 CNS; 108% and 93.6% in the test with SF-539 CNS; 92.5% and 91.1% with UACC-257 melanoma; 91.1% and 103% in the test with M14 melanoma.
Turning to `NC(=O)c1c(NC(=O)/C=C/c2cccs2)sc2c1CCC(=O)C2`, the growth with DU-145 prostate is 81.6%; with K-562 leukemia, 14.3%; in the test on MALME-3M melanoma, 75.1%; in the test with MDA-MB-231 breast it was 24.6%; in the test on RXF 393 renal, 26.9%; in the test with SF-268 CNS, 22.5%. Moreover, the growth is 80.9% with SF-295 CNS, 16.3% in the test with SF-539 CNS, 70.7% in the test with UACC-257 melanoma and 24.8% in the test with M14 melanoma.
On to `Nc1ccc(S(=O)(=O)c2ccc(N)cc2)cc1`, for which the growth in the test on DU-145 prostate was 115% and 113%; in the test on K-562 leukemia, 104% and 144%; with MALME-3M melanoma, 109% and 121%; with MDA-MB-231 breast it was 108% and 112%; in the test with RXF 393 renal, 104% and 108%; in the test with SF-268 CNS it was 112% and 108%. Further, the growth in the test with SF-295 CNS was 94.4%; in the test on SF-539 CNS, 103% and 97.6%; in the test on UACC-257 melanoma, 103% and 93.4%; in the test on M14 melanoma, 101% and 97.5%.
As for `COc1ccc(CCNC(=O)COc2cc3c(Nc4ccc(F)c(Cl)c4)ncnc3cc2OC)cc1OC`, the growth in the test on DU-145 prostate was 58%; with K-562 leukemia it was 112%; in the test with MALME-3M melanoma, 86.9%; in the test with MDA-MB-231 breast, 94.4%; with RXF 393 renal, 96%; in the test on SF-268 CNS it was 85.7%. Further, the growth with SF-295 CNS was 98.1%; in the test with SF-539 CNS, 103%; in the test on UACC-257 melanoma, 110%; in the test on M14 melanoma, 101%.
On to `COc1cc(C(=O)c2ccccc2C(=O)O)c(OC)c2c1CCCC2`, for which the growth was 99% and 106% with DU-145 prostate; 85.7% and 84.7% with K-562 leukemia; 90.5% and 97.3% with MALME-3M melanoma; 87.8% and 101% with MDA-MB-231 breast; 107% and 100% in the test with RXF 393 renal; 92.5% and 101% in the test on SF-268 CNS. The growth was 97% and 102% in the test with SF-295 CNS; 97.3% and 103% in the test with SF-539 CNS; 95.9% and 99.5% with UACC-257 melanoma; 94.4% and 97.6% with M14 melanoma.
As for `COc1c(F)cc(-n2c(C(=O)N3CC(F)C3)cc3cccnc32)cc1F`, the growth with DU-145 prostate is 106%; in the test on K-562 leukemia it was 95.5%; with MALME-3M melanoma, 121%; with MDA-MB-231 breast, 96.5%; in the test with RXF 393 renal, 107%; in the test with SF-268 CNS it was 94.9%. The growth in the test on SF-295 CNS is 102%; with SF-539 CNS, 98%; with UACC-257 melanoma, 102%; in the test on M14 melanoma, 119%.
As for `CCCCCCCCn1ccc2cc(NC(=O)CN3CCN(c4nc(C)cc(N5CCCCC5)n4)CC3)ccc21`, the growth in the test on DU-145 prostate was 95.2%; in the test with K-562 leukemia, 56%; with MALME-3M melanoma, 112%; in the test on MDA-MB-231 breast, 85.7%; in the test on RXF 393 renal it was 86.9%; in the test on SF-268 CNS, 93.3%. In addition, the growth with SF-295 CNS is 103%; in the test with SF-539 CNS, 105%; in the test on UACC-257 melanoma it was 115%; in the test on M14 melanoma, 90.6%.
As for `O=C1Nc2ccccc2/C1=C/c1cccn1CCCCCn1c2ccccc2c(=O)c2ccccc21`, the growth in the test on DU-145 prostate was 97.9%; in the test on K-562 leukemia it was 52.1%; in the test on MALME-3M melanoma, 84.5%; in the test on MDA-MB-231 breast, 69.3%; in the test on RXF 393 renal it was 89.2%; in the test on SF-268 CNS, 83.3%. In addition, the growth with SF-295 CNS was 93.1%; in the test on SF-539 CNS it was 94.2%; with UACC-257 melanoma, 106%; in the test with M14 melanoma it was 73.3%.
On to `NNCCc1ccccc1`, for which the growth in the test with DU-145 prostate is 122% and 108%; in the test on K-562 leukemia it was 91.5% and 105%; in the test on MALME-3M melanoma, 82.1%; in the test with MDA-MB-231 breast it was 93.4% and 83.5%; in the test with RXF 393 renal, 122% and 80.3%; with SF-268 CNS, 108% and 96.1%. Besides, the growth with SF-295 CNS is 106% and 92%; in the test with SF-539 CNS, 96.9%; in the test on UACC-257 melanoma, 121%; with M14 melanoma, 101% and 96.1%.
